# PubChem BioAssay AID651915 (Vanderbilt Specialized Chemistry Center, 2012)
# The source made the active and inactive calls. How the calls were made is not given here.
# Target: Histone deacetylase 5 (Homo sapiens) (UniProt Q9UQL6)
# Assay: HDAC5 deacetylase inhibition, profiling panel, selectivity assay for E-cadherin restoration project, biochemical, human (AID 651915)
# Histone deacetylase 5 (Homo sapiens), sequence (Q9UQL6 whole entry, looked up): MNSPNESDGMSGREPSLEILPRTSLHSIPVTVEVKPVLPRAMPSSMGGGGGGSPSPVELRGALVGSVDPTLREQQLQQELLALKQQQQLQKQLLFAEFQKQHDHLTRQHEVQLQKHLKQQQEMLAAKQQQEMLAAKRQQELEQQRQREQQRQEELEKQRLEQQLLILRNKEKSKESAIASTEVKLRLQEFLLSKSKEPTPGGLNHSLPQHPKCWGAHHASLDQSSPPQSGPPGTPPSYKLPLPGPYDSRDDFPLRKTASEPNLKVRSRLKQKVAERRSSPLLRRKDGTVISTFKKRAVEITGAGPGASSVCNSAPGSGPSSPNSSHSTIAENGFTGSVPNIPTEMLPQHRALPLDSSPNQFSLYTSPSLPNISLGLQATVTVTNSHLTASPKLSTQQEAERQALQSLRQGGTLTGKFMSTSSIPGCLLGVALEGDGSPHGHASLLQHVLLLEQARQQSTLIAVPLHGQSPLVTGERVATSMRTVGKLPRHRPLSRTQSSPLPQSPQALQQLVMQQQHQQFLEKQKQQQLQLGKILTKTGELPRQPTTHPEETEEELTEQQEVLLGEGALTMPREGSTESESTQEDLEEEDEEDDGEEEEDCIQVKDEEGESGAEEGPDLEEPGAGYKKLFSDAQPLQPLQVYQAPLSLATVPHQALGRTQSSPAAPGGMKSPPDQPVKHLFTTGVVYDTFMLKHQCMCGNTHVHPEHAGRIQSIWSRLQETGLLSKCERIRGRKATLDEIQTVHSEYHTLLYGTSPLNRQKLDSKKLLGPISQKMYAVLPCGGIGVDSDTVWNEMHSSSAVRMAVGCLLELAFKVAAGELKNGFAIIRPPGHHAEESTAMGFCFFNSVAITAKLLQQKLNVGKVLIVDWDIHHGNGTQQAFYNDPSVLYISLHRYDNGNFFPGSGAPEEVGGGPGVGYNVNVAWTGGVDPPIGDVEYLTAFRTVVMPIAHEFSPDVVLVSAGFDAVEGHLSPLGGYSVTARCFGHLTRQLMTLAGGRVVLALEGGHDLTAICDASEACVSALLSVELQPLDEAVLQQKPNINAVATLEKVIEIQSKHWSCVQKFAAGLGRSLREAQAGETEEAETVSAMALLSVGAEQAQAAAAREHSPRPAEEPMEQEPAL
smiles,measurement,value
O=C(NCCCNC(=O)c1ccc[nH]c1=O)c1cc(-c2ccccc2)on1,outcome,inactive
